An excerpt weighted towards active compounds, which were near 2.7% of everything screened.
HIV Env fusion – HIV envelope-mediated fusion inhibition; HeLa-JRFL Env/CEM21 cell fusion, luciferase; inhibition, % at 12.3 µM; 360,000 tested, 1.1% active;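 active means mean replicate inhibition score of at least 50 and every replicate individually at or above 50; inconclusive means only one of the two criteria met; inactive means mean below 50 and not all replicates reaching 50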;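 further: 0% = plate neutral controls and 100% = maraviroc near 300 nM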
PGC1a acetyl inh – modulators of PGC1a acetylation; U2OS PGC1a acetylation, AlphaScreen anti-acetyl-lysine; with virally co-expressed GCN5 acetyltransferase; inhibition, % at 15.6 µM; 350,000 tested, 0.17% active; AID 651687;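 active means every replicate shows inhibition of at least 40%; inconclusive means mean inhibition at least 40% but some replicate below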;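 further: 0% = neutral control wells and 100% = positive control wells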
PAX8 inh HTS – inhibitors of PAX8 transcriptional activity in RMG-I cells; 360,000 tested, 1.2% active; AID 652154; inhibition, % at 12.6 µM; RMG-I TPO-luciferase reporter, SteadyGlo, 24 h;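 active means mean replicate inhibition at least 60% with every replicate also reaching 60%; inconclusive means only one of the two criteria is met; inactive means mean below 60% and not all replicates reaching 60%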;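 further: luciferase light reporting Pax8 driven TPO promoter activity; plate controls were median of neutral control wells for no effect and mitoxantrone controls for full effect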
GSIS activator – primary screen for activators of insulin secretion dependent on glucose, INS-1E cells, GLuc reporter luminescence. AID 743287. activation, % at 16.6 µM. INS-1E GLuc reporter insulin secretion, 2-3 h. 370,000 tested, 0.61% active;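 active means lowest replicate activation of at least 40%, so every replicate reaches that level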;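 further: 0% = median of neutral control wells and 100% = median of IBMX positive control wells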
CFTR F508del cor – correctors of CFTR F508del function in bronchial epithelial cells. 350,000 tested, 0.36% active. CFBE cells, YFP halide quenching; stimulated with forskolin plus potentiator P3; % fluorescence drop versus neutral controls. activity (quench increase), % at 7.58 µM. AID 720511;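 active means mean added fluorescence quench of at least 8% versus neutral control, with both replicates also reaching 8%; inconclusive means only one of the mean or replicate conditions met; inactive means mean below 8% and not both replicates reaching 8%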;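 further: cells transiently co-express mutant CFTR-F508del with the halide-sensitive YFP; corrector assay measuring rescue of mutant channel to the surface after 24 h compound exposure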
EWS-Fli block – inhibitors of EWS/Fli oncoprotein transcriptional activity. A673 NR0B1-luciferase reporter, viability-normalised. inhibition, % at 12.6 µM. 350,000 tested, 0.67% active. AID 651661;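 active means mean inhibition of at least 50% after viability correction, with every replicate also passing that limit; inconclusive means mean reaches 50% but only one of two replicates passes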;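 further: firefly luciferase signal divided by Alamar Blue viability fluorescence both relative to DMSO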
The depositor's hits bear a star; ? = inconclusive; nt = not tested or not shown; ! = not active in a repeat; [ ] = dose if it differs, or a comment.

SMILES	HIV Env fusion	PGC1a acetyl inh	PAX8 inh HTS	GSIS activator	CFTR F508del cor	EWS-Fli block
COc1ccc2c3c([nH]c2c1)[C@H](CO)N(C(=O)c1cccnc1)CC31CCN(C(=O)CN(C)C)CC1	nt	4	-10	30	1	7
C[C@@H]1CCCCO[C@H](CN(C)Cc2ccc3c(c2)OCO3)[C@@H](C)CN([C@H](C)CO)C(=O)c2cc(NC(=O)C3CCCCC3)ccc2O1	17[16.7 µM]	nt	6	-5	-2	-8
CCOc1ccc2nc(N/C(N)=N/C(=S)Nc3ccc(C)c(C)c3)nc(C)c2c1	nt	nt	132*	-6	1	-2
C=C1CCC[C@]2(C)C[C@H]3OC(=O)C(CNC(C)CC)[C@H]3CC12 (some centres not stated)	23	-4	45	-8	-2	12
C[C@@H]1CN([C@@H](C)CO)C(=O)c2cc(C#CCc3ccccc3)cnc2O[C@@H]1CN(C)C(=O)C1CC1	-13[16.7 µM]	38	nt	16	-2	-5
O=C(c1ccc(Cl)cc1)C(CN1CCCC1)c1ccccc1 (configuration not stated)	-412	nt	48	-9	-16	65*
C=CCNC(=O)c1cc(-c2ccc3c(c2)OCO3)on1	-29	nt	-59	43*	-2	-10
COC(=O)C[C@H]1CC[C@H]2[C@@H](COc3ccc(NC(=O)NCc4ccccc4)cc3C(=O)N2C)O1	13[16.7 µM]	3	nt	4	0	-2
C[C@H](CO)N1C[C@H](C)[C@H](CN(C)C(=O)Nc2ccccc2)Oc2cc(C#C[C@@H](C)O)ccc2S1(=O)=O	-21[16.7 µM]	6	-5	11	-1	10
COc1ccc(C#Cc2ccc([C@@H]3[C@H](CO)N4CCCCN(C(=O)Nc5cccc(F)c5)C[C@@H]34)cc2)cc1	nt	-25	76*	-8	1	33
COc1ccccc1-c1ccc2c(c1)C(C)(Cc1ccc(Cl)c(Cl)c1)C(=O)N2 (configuration not stated)	100*	-22	12	25	3	-1
COc1ccccc1NC(=O)C(=O)Nc1ccc2c(c1)N(C(=O)C1CC1)CCC2	-9	nt	79*	-2	-2	-26
O=C(COc1ccc(Cl)cc1Cl)Nc1ccccn1	nt	22	nt	9	-2	60*
CO[C@H]1CN(C)C(=O)c2cc(NS(=O)(=O)CC(F)(F)F)ccc2OC[C@@H](C)N(Cc2ccccn2)C[C@H]1C	nt	-3	0	3	1	-5
C[C@H](CO)N1C[C@H](C)[C@@H](CN(C)C(=O)[C@H](Cc2ccccc2)N(C)C)OCc2ccccc2-c2c(n(C)c3ccccc23)C1=O	60*[16.7 µM]	7	-12	5	0	0
C[C@H](CO)N1C[C@H](C)[C@@H](CN(C)C(=O)CN(C)C)Oc2cc(C#Cc3ccc(F)cc3)ccc2S1(=O)=O	1[16.7 µM]	-26	nt	-2	-10	5
C[C@H]1CN([C@@H](C)CO)C(=O)Cc2cc(NC(=O)Nc3ccc(C(F)(F)F)cc3)ccc2O[C@H]1CN(C)Cc1ccc(C(=O)Nc2ccccc2N)cc1	29[16.7 µM]	-16	nt	2	5	79*
COc1ccc(C#Cc2ccc3c(c2)[C@H]2[C@H](CCN2C(=O)CC2CC2)[C@H](CO)N3)cc1	nt	14	-21	3	0	-8
COc1cc(C(=O)NCC(=O)N2CCN(S(=O)(=O)c3cc(C)ccc3C)CC2)cc(OC)c1OC	nt	nt	3	-9	4	54*
O=c1c2ccccc2nnn1CSc1nc2cc(Cl)ccc2c(=O)n1Cc1ccco1	2	nt	nt	nt	nt	nt
Cc1ccc(/C=N/NC(=O)c2ccncc2)o1	nt	-3	84*	7	-2	9
C[C@@H]1CCCCO[C@@H](CN(C)Cc2ccc(C(F)(F)F)cc2)[C@@H](C)CN([C@H](C)CO)C(=O)c2cc(NC(=O)c3ccccc3)ccc2O1	28[16.7 µM]	-9	14	-1	-2	4
CCN(CC)C(=O)[C@H]1C[C@H](CC(=O)NCC23CC4CC(CC(C4)C2)C3)C(=O)N2CCc3c([nH]c4ccc(Cl)cc34)[C@]12C	65*	0	41	-19	-1	-1
C[C@@H]1CN([C@@H](C)CO)C(=O)c2c(c3ccccc3n2C)-c2ccccc2CO[C@@H]1CN(C)C(=O)[C@@H](Cc1ccccc1)N(C)C	-110[16.7 µM]	5	38	3	3	15
COc1ccc(-c2ccc(C(C)=O)cc2)cc1[C@H]1[C@@H]2C=CCC[C@@]2(C)C(=O)N1Cc1ccccc1	14	-8	62*	7	0	2
SMILES	HIV Env fusion	PGC1a acetyl inh	PAX8 inh HTS	GSIS activator	CFTR F508del cor	EWS-Fli block
COc1ccc(S(=O)(=O)N2C[C@H](O)COC[C@H]3O[C@H](CC(=O)NCCCN(C)C)CC[C@@H]32)cc1	nt	-2	-5	8	-1	19
CCCNC(=O)Nc1ccc2c(c1)C(=O)N(C)C[C@H](OC)[C@@H](C)CN(CCC)[C@H](C)CO2	-8[16.7 µM]	2	-12	-4	0	-13
O=C(C[C@H]1CC[C@@H]2[C@H](COC[C@H](O)CN2S(=O)(=O)c2ccccc2)O1)NCc1ccc2c(c1)OCO2	nt	-10	0	3	1	1
O=C(O)c1ccccc1-c1c2cc(I)c(=O)c(I)c-2oc2c(I)c(O)c(I)cc12	12	-16	19	-19	8.7*!	6
Cc1cc2nc(-c3ccc(Cl)cc3)c(Cc3ccsc3)n2c(C)c1Br	-7	nt	8	100*	1	-8
O=C(COC(=O)Cc1c[nH]c2ccccc12)Nc1cccc2ccccc12	6	nt	-1	17	nt	15
COC(=O)CCC(=O)Nc1cc(Cl)cc(Cl)c1	-5	0	70*	-4	0	-3
Cc1ccc(S(=O)(=O)N2C[C@@H]3N[C@H](C2)C3c2ccc(-c3ccncc3)cc2)cc1 (some centres not stated)	nt	1	-2	13	-1	-17
CC(NC(=O)c1ccccc1NC(=O)CN1CCc2ccccc2C1)c1ccccc1 (configuration not stated)	69*	-11	18	-11	-2	20
CC(=O)Nc1sc(N/N=C\c2cccc(Cl)c2)nc1-c1cccs1	nt	nt	nt	68*	nt	nt
C[C@@H]1CN([C@H](C)CO)C(=O)c2cc(-c3cccc(C(=O)N(C)C)c3)cnc2O[C@H]1CN(C)S(=O)(=O)c1ccccc1	5[16.7 µM]	1	14	3	-2	-11
Cn1cnc([N+](=O)[O-])c1S(=O)(=O)Oc1ccc(Cl)cc1	-9	-45	110*	54	-5	64*
CCN1CCN(Cc2ccc(NC(=O)c3cc(NC(=O)c4cc(-c5ccc(OC)cc5)n[nH]4)cc(OC)c3)cc2C(F)(F)F)CC1	12	-14	?	14	-1	51*
Cc1ccc(C)c(C(=O)CN2C(=O)NC3(CCCCCCC3)C2=O)c1	9	-8	-6	20	2	6
O=C(Nc1cccc2ncccc12)c1ccc(Cl)cc1	-8	20	19	-2	1	-14
O=C(c1ccc2c(c1)OCO2)N1CCc2ccccc2C1	-40	14	nt	81*	nt	nt
COc1ccccc1C(=O)NNC(=S)NC(=O)c1sc2ccccc2c1Cl	10	nt	17	-15	nt	nt
CC(C)NC(=O)Nc1ccc2c(c1)C(=O)N([C@H](C)CO)C[C@@H](C)[C@@H](CN(C)C(=O)Nc1ccc(C(F)(F)F)cc1)OCCCC[C@@H](C)O2	72*[16.7 µM]	-22	8	11	3	28
Cc1ccccc1/C=C/C(=O)c1ccc([N+](=O)[O-])o1	-295	nt	24	-33	-3	71*
Cc1ccc(S(=O)(=O)N(C)C[C@H]2Oc3ccc(NC(=O)CCCCCC(=O)Nc4ccccc4N)cc3CC(=O)N([C@H](C)CO)C[C@H]2C)cc1	30[16.7 µM]	-5	-7	17	3	17
c1ccc(-c2nc(-c3ccccn3)no2)cc1	33	-6	nt	16	nt	nt
CC(C)(C)C(=O)Nc1ccc(S(=O)(=O)NC2=NCCCCC2)cc1	-15	-1	-10	7	15*	3
C[C@@H]1CCCCO[C@@H](CN(C)Cc2ccc(Cl)c(Cl)c2)[C@H](C)CN([C@@H](C)CO)C(=O)c2cc(NC(=O)Cc3ccccc3)ccc2O1	-55[16.7 µM]	nt	87*	-16	-9	9

Source: PubChem BioAssay (Broad Institute)
